What all share (test): PBM; 200 nM protein, PBS
Holding throughout (conditions): dsDNA, one strand shown

Assay [1] has as its target HOXB9 (Homo sapiens, UniProt P17482 171-250, T197M).
Assay [2] addresses HOXC9 (Homo sapiens, UniProt P31274 178-260, K195R).
In assay [3] the target is HOXA7 (Homo sapiens, UniProt P31268 116-202).
For assay [4], the target named is HOXB6 (Homo sapiens, UniProt P17509 132-218, K202E).
Assay [5] addresses HOXB9 (Homo sapiens, UniProt P17482 171-250).
Assay [6] concerns the target HOXC9 (Homo sapiens, UniProt P31274 178-260).
The target in assay [7] is HOXD13 (Homo sapiens, UniProt P35453 263-343, T313R).
Another assay addresses T1, NKX2-6 (Homo sapiens, UniProt A6NCS4 118-204).
T1 sequence: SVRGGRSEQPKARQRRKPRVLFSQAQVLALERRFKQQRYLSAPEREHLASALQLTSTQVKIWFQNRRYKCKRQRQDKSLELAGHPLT

Assay [8] has as its target HOXC9 (Homo sapiens, UniProt P31274 178-260, R193K).
Assay [9] has as its target HOXD13 (Homo sapiens, UniProt P35453 263-343).
The next assay deals with HOXC10 (Homo sapiens, UniProt Q9NYD6 254-340, K271E).
For assay [10], the target named is HOXD13 (Homo sapiens, UniProt P35453 263-343, T313A).
For assay [11], the target named is HOXB9 (Homo sapiens, UniProt P17482 171-250, R186Q).
Assay [12] has as its target HOXC9 (Homo sapiens, UniProt P31274 178-260, R222W).
For assay [13], the target named is HOXA7 (Homo sapiens, UniProt P31268 116-202, W177C).
The target in assay [14] is HOXB6 (Homo sapiens, UniProt P17509 132-218).
Assay [15] addresses T2, VENTX (Homo sapiens, UniProt O95231 78-163, R121Q).
T2 sequence: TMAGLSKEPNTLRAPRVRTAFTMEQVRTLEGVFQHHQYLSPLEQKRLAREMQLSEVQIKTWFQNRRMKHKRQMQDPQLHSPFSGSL

Assay [16] addresses T3, VENTX (Homo sapiens, UniProt O95231 78-163).
T3 sequence: T2 sequence with Q44R

Assay [17] deals with T4, VENTX (Homo sapiens, UniProt O95231 78-163, Y115F).
T4 sequence: T2 sequence with Y38F, Q44R

Another assay has as its target CRX (Homo sapiens, UniProt O43186 26-111, R41L).
In assay [18] the target is T5, SIX6 (Homo sapiens, UniProt O95475 114-200, L167I).
T5 sequence: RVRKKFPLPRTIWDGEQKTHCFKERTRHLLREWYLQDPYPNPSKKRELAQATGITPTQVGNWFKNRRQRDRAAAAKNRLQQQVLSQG

For assay [19], the target named is T6, SIX6 (Homo sapiens, UniProt O95475 114-200, L143V).
T6 sequence: T5 sequence with L30V, I54L

In assay [20] the target is T7, SIX6 (Homo sapiens, UniProt O95475 114-200, H141N).
T7 sequence: T5 sequence with H28N, I54L

Assay [21] has as its target T8, SIX6 (Homo sapiens, UniProt O95475 114-200, T165P).
T8 sequence: T5 sequence with T52P, I54L

Assay [22] deals with T9, SIX6 (Homo sapiens, UniProt O95475 114-200, L167M).
T9 sequence: T5 sequence with I54M

Assay [23] concerns the target T10, SIX6 (Homo sapiens, UniProt O95475 114-200, L143M).
T10 sequence: T5 sequence with L30M, I54L

The target of assay [24] is T11, SIX6 (Homo sapiens, UniProt O95475 114-200, L143I).
T11 sequence: T5 sequence with L30I, I54L

In assay [25] the target is T12, SIX6 (Homo sapiens, UniProt O95475 114-200, T165G).
T12 sequence: T5 sequence with T52G, I54L

Assay [26] deals with T13, SIX6 (Homo sapiens, UniProt O95475 114-200, T139Q).
T13 sequence: T5 sequence with T26Q, I54L

Assay [27] addresses T14, SIX6 (Homo sapiens, UniProt O95475 114-200, T165A).
T14 sequence: T5 sequence with T52A, I54L

Assay [28] addresses T15, SIX6 (Homo sapiens, UniProt O95475 114-200, L167V).
T15 sequence: T5 sequence with I54V

Assay [29] addresses T16, SIX6 (Homo sapiens, UniProt O95475 114-200).
T16 sequence: T5 sequence with I54L

The target in assay [30] is T17, SIX6 (Homo sapiens, UniProt O95475 114-200, T165I).
T17 sequence: T5 sequence with T52I, I54L

Substitutions are numbered along the chain they refer to.

HOXB9 (Homo sapiens, UniProt P17482 171-250), sequence (P17482 171-250): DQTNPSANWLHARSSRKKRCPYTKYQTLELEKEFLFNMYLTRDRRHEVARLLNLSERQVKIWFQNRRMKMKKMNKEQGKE
CRX, sequence (O43186 26-111 R41L): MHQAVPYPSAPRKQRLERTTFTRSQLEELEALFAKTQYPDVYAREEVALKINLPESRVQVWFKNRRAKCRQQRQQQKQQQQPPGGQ
HOXB9 (Homo sapiens, UniProt P17482 171-250, T197M), sequence (P17482 171-250 T197M): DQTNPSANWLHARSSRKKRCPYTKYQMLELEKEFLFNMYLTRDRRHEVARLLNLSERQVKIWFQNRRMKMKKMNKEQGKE
HOXB9 (Homo sapiens, UniProt P17482 171-250, R186Q), sequence (P17482 171-250 R186Q): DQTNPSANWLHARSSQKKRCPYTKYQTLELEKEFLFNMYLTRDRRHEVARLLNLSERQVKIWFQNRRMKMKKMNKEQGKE
HOXD13 (Homo sapiens, UniProt P35453 263-343, T313R), sequence (P35453 263-343 T313R): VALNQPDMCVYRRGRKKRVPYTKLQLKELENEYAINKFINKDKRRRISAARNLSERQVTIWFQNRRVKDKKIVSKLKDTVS
HOXA7 (Homo sapiens, UniProt P31268 116-202, W177C), sequence (P31268 116-202 W177C): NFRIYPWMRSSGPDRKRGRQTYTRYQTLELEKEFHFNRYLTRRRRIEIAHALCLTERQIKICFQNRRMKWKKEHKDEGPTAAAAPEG
HOXC9 (Homo sapiens, UniProt P31274 178-260), sequence (P31274 178-260): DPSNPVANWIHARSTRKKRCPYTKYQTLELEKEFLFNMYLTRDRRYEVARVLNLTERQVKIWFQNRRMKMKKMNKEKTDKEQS
HOXD13 (Homo sapiens, UniProt P35453 263-343), sequence (P35453 263-343): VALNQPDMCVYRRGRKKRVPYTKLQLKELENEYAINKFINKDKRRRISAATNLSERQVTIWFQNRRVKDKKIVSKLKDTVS
HOXC9 (Homo sapiens, UniProt P31274 178-260, K195R), sequence (P31274 178-260 K195R): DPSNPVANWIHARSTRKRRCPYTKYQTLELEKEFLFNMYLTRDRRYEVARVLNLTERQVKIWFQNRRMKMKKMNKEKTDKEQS
HOXA7 (Homo sapiens, UniProt P31268 116-202), sequence (P31268 116-202): as the sequence (P31268 116-202 W177C) above, with C62W counted along it
HOXC9 (Homo sapiens, UniProt P31274 178-260, R222W), sequence (P31274 178-260 R222W): as the sequence (P31274 178-260) above, with R45W counted along it
HOXD13 (Homo sapiens, UniProt P35453 263-343, T313A), sequence (P35453 263-343 T313A): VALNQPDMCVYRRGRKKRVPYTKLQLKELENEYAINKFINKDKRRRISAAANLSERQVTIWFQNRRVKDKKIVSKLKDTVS
HOXB6 (Homo sapiens, UniProt P17509 132-218, K202E), sequence (P17509 132-218 K202E): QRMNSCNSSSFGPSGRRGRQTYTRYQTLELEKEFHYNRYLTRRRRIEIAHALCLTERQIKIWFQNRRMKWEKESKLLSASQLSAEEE
HOXC10, sequence (Q9NYD6 254-340 K271E): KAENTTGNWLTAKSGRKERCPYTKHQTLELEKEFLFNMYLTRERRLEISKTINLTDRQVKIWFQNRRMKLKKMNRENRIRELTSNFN
HOXC9 (Homo sapiens, UniProt P31274 178-260, R193K), sequence (P31274 178-260 R193K): as the sequence (P31274 178-260) above, with R16K counted along it
HOXB6 (Homo sapiens, UniProt P17509 132-218), sequence (P17509 132-218): as the sequence (P17509 132-218 K202E) above, with E71K counted along it

With GCTATTAA, the binding signal with HOXB9 [1] was 10 upbm affinity estimate (log intensity, higher = more binding, comparable within an allelic series); with HOXC9 [2], 12.7 upbm affinity estimate (log intensity, higher = more binding, comparable within an allelic series); with HOXA7 [3] it was 11.4 upbm affinity estimate (log intensity, higher = more binding, comparable within an allelic series); with HOXB6 [4], 9.98 upbm affinity estimate (log intensity, higher = more binding, comparable within an allelic series); with HOXB9 [5] it was 12 upbm affinity estimate (log intensity, higher = more binding, comparable within an allelic series); with HOXC9 [6], 12.8 upbm affinity estimate (log intensity, higher = more binding, comparable within an allelic series). Besides, the binding signal with HOXD13 [7] was 10.7 upbm affinity estimate (log intensity, higher = more binding, comparable within an allelic series); in the assay with NKX2-6 it was 11.8 upbm affinity estimate (log intensity, higher = more binding, comparable within an allelic series); with HOXC9 [8], 12.7 upbm affinity estimate (log intensity, higher = more binding, comparable within an allelic series); in the assay with HOXD13 [9], 11.8 upbm affinity estimate (log intensity, higher = more binding, comparable within an allelic series); with HOXC10, 11.8 upbm affinity estimate (log intensity, higher = more binding, comparable within an allelic series); in the assay with HOXD13 [10], 11.5 upbm affinity estimate (log intensity, higher = more binding, comparable within an allelic series). Also, the binding signal in the assay with HOXB9 [11] is 11.8 upbm affinity estimate (log intensity, higher = more binding, comparable within an allelic series); with HOXC9 [12], 10.9 upbm affinity estimate (log intensity, higher = more binding, comparable within an allelic series); with HOXA7 [13], 8.84 upbm affinity estimate (log intensity, higher = more binding, comparable within an allelic series); with HOXB6 [14] it was 11.8 upbm affinity estimate (log intensity, higher = more binding, comparable within an allelic series).

In the case of CCGATTAG, the binding signal with VENTX [15] is 11.6 upbm affinity estimate (log intensity, higher = more binding, comparable within an allelic series); with VENTX [16] it was 12.9 upbm affinity estimate (log intensity, higher = more binding, comparable within an allelic series); with VENTX [17], 11.6 upbm affinity estimate (log intensity, higher = more binding, comparable within an allelic series); with CRX, 11.4 upbm affinity estimate (log intensity, higher = more binding, comparable within an allelic series).

As for CTAATCGC, the binding signal with VENTX [15] was 11.2 upbm affinity estimate (log intensity, higher = more binding, comparable within an allelic series); with VENTX [16], 12.3 upbm affinity estimate (log intensity, higher = more binding, comparable within an allelic series); with VENTX [17], 11.3 upbm affinity estimate (log intensity, higher = more binding, comparable within an allelic series); in the assay with CRX it was 11.6 upbm affinity estimate (log intensity, higher = more binding, comparable within an allelic series).

As to CAGCTGCG, the binding signal with HOXB9 [1] is 8.53 upbm affinity estimate (log intensity, higher = more binding, comparable within an allelic series); with SIX6 [18], 9.16 upbm affinity estimate (log intensity, higher = more binding, comparable within an allelic series); with SIX6 [19], 9.03 upbm affinity estimate (log intensity, higher = more binding, comparable within an allelic series); in the assay with SIX6 [20], 9.09 upbm affinity estimate (log intensity, higher = more binding, comparable within an allelic series); with SIX6 [21], 9 upbm affinity estimate (log intensity, higher = more binding, comparable within an allelic series); with SIX6 [22] it was 9.04 upbm affinity estimate (log intensity, higher = more binding, comparable within an allelic series). For the same sequence, the binding signal with SIX6 [23] is 9.22 upbm affinity estimate (log intensity, higher = more binding, comparable within an allelic series); with SIX6 [24] it was 9.01 upbm affinity estimate (log intensity, higher = more binding, comparable within an allelic series); with SIX6 [25] it was 9.19 upbm affinity estimate (log intensity, higher = more binding, comparable within an allelic series); with HOXB9 [5], 8.16 upbm affinity estimate (log intensity, higher = more binding, comparable within an allelic series); with SIX6 [26], 9.25 upbm affinity estimate (log intensity, higher = more binding, comparable within an allelic series); with SIX6 [27] it was 9.08 upbm affinity estimate (log intensity, higher = more binding, comparable within an allelic series). Moreover, the binding signal with SIX6 [28] was 9.05 upbm affinity estimate (log intensity, higher = more binding, comparable within an allelic series); with SIX6 [29] it was 9.08 upbm affinity estimate (log intensity, higher = more binding, comparable within an allelic series); with SIX6 [30] it was 9.09 upbm affinity estimate (log intensity, higher = more binding, comparable within an allelic series); in the assay with HOXB9 [11] it was 8.31 upbm affinity estimate (log intensity, higher = more binding, comparable within an allelic series).

The values above are taken from article PMC11006913.
